High-throughput results as filed in PubChem.
An excerpt weighted towards active compounds, which were near 21% of everything screened.
HCV inhibitor – qHTS Assay for Inhibitors of Hepatitis C Virus (HCV). Huh7.5.1 HCVcc-Cre infection, luciferase reporter, 44 h. Potency, µM (titrated, usually from 41.8 µM), usual class: inhibitors. actives 3.4% (n = 340,000). AID 651820, 2012
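Infectious HCV cell culture screen: compound-treated cells (1,000/well, pre-plated 4 h) are infected with HCVcc-Cre at roughly 0.5 moi and grown 44 h. Infection is quantified by luciferase signal after 15 min substrate incubation at room temperature.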
Cycloheximide cs – Cycloheximide Counterscreen for Small Molecule Inhibitors of Shiga Toxin; cell reporter, cycloheximide protein synthesis inhibition counterscreen; AID 2314, 2010; max response, %; actives 12% (n = 300,000); in the data active means max response mostly above about 13%, no sharp cut-off; inactive means mostly below about 14%; further: read at 38.3 µM for the half of the compounds with a filed dose
Pf growth 96h – Primary qHTS for delayed death inhibitors of the malarial parasite plastid, 96 hour incubation | actives 6.9% (n = 320,000) | Potency, µM (series often up to 28.7 µM), actives largely listed as inhibitors | P. falciparum luciferase reporter growth, 96 h
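Infected RBCs, 2% Hct / 0.05% parasitemia final; luciferase-reporter P. falciparum; cpd 96 h, 37 C, 5% CO2; luciferase detection reagent; luminescence.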
Pf growth 48h – Primary qHTS for delayed death inhibitors of the malarial parasite plastid, 48 hour incubation; actives 5.9% (n = 310,000); Potency, µM (series often up to 28.7 µM), most hits filed as inhibitors; AID 504832, 2011; P. falciparum luciferase growth in erythrocytes, 48 h
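In quantitative HTS format, infected erythrocytes bearing luciferase-reporter parasites were treated for a single generation at 37 C. Luminescence after adding detection reagent served as the growth measure.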
HCMV inh – qHTS Assay for inhibitors of the human cytomegalovirus (HCMV); HFF cells, HCMV-luciferase reporter, 72 h; stronger effect = lower value; activity change, negative = inhibition, % at 57.5 µM; actives 4.5% (n = 410,000); AID 1259415, 2018; in the data active means activity change below about -60%; inconclusive means no clear call, values can overlap the other calls; inactive means above about -39%
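Inhibition of viral replication was scored as loss of reporter luminescence in HFFs infected with HCMV-luciferase (MOI 1 PFU/cell) for 72 h; compounds tested at 2 doses, normalized to buffer and Salinomycin controls.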
Shiga toxin inh – A qHTS for Small Molecule Inhibitors of Shiga Toxin. Vero cells, Shiga toxin protein synthesis inhibition reporter. inhibition, % at 38.7 µM. actives 9.2% (n = 290,000). AID 2315, 2010; in the data active means inhibition mostly above about 28%, no sharp cut-off; inactive means mostly below about 43%
Numbers stand for hits; – = inactive; ? = inconclusive; · = no result shown; ! = a repeat was not active; [ ] = dose if it differs, or a comment. Unless noted, the call rests on the fitted dose curve; in most records, active means well fitted inhibition curve with a large enough effect; inconclusive means small, poorly fitted or top-dose-only effect, or another doubt; inactive means no such curve, though single readings can be large or run the other way.

SMILES	HCV inhibitor	Cycloheximide cs	Pf growth 96h	Pf growth 48h	HCMV inh	Shiga toxin inh
CCn1cc(S(=O)(=O)c2cc(C)cc(C)c2)c(=O)c2cc(F)c(N3CCN(c4ccccc4)CC3)cc21	·	·	·	·	–	·
CC(C)NC(=O)/C(=N\O)c1ccccc1	–	–	–	–	–	–
O=C(CSc1nnc2ccccn12)c1ccc(Cl)cc1	–	45	–	–	–	124
O=C(c1cccc(N2C(=O)C3CC=CCC3C2=O)c1)N1CCN(c2ccccc2)CC1 (stereo unspecified)	·	–	?	12µM	–	–
O=C(NCC(O)c1ccccc1)c1cccs1 (stereo unspecified)	–	41.7	–	–	–	78.7
CC1=Nc2ccccc2N=C(NC(=O)CN2CCN(c3ccc(F)cc3)CC2)C1c1ccccc1 (stereo unspecified)	–	–	?	?	–	–
Cc1ccc2nc(SCC(=O)N3CCCC3)[nH]c2c1	–	22	–	–	–	–
Cc1ccc(NC2CCCN(C(=O)c3cccc4nccnc34)C2)cc1C (stereo unspecified)	–	–	–	–	–	–
Nc1ncnc(Nc2ccc(S(N)(=O)=O)cc2)n1	–	–	–	–	–	–
O=C(CN1CCN(Cc2ccccc2)CC1)NCCc1ccccc1	–	–	–	–	–	–
CN(Cc1ccccc1)C(=O)c1cccc(N2C(=O)C3CC=CCC3C2=O)c1 (stereo unspecified)	–	–	–	–	?	–
Cc1cccc(OCC(=O)N(Cc2ccc(C(C)(C)C)cc2)Cc2ccco2)c1	·	·	·	·	-82	·
O=C(c1ccc2c(=O)n3c(nc2c1)CCCCC3)N1CCCCC1	–	20.7	–	–	–	–
CN1CCN(c2ccc(NC(=O)c3sc4ccccc4c3Cl)cc2)CC1	?	43	–	–	?	82
CCOc1cc(OCC)cc(C(=O)Nc2cccc(-c3nc4ccccc4[nH]3)c2)c1	·	·	·	·	-98	·
COC(=O)c1ccccc1NC(=O)c1nn(C)c2c1COc1ccccc1-2	·	·	·	·	–	·
O=C(Cc1cccs1)Nc1ccccc1NC(=O)Cc1cccs1	–	–	?	–	–	–
CC(C)(C)NC(=O)C(c1c[nH]c2ccccc12)N(C(=O)Cn1nnc(-c2ccc(F)cc2)n1)c1cccc(O)c1 (stereo unspecified)	10µM	–	?	2.6µM	–	–
COc1ccc(OC)c(S(=O)(=O)ON2C(=O)c3ccccc3C2=O)c1	–	–	2.9µM	–	–	–
CCOC(=O)N1CCN(C(=O)C2c3cc(OC)c(OC)cc3C(=O)N3CCc4ccccc4C23)CC1 (stereo unspecified)	–	–	–	–	–	–
C#CCOCCOCCOCCNc1nc(N2CCN(C(=O)CCCCCCCCCCNC(=O)[C@@H](CCSC)n3cc(CCO)nn3)CC2)nc(N2CCN(C(=O)CCCCCCCCCCNC(=O)[C@H](CO)n3cc(CCCCCN)nn3)CC2)n1	?	·	?	1.04µM	·	·
COC1CCN(Cc2c(C(=O)N3C[C@@H](C)O[C@@H](C)C3)nc3ccc(Cl)cn23)CC1	–	–	–	–	–	–
COc1ccc2c(c1)c(=O)cc(-c1ccccc1)n2C	–	22	–	–	–	49
CCN1CCN(c2c(S(=O)(=O)c3ccc(C)c(C)c3)cnc3cc(OC)c(OC)cc23)CC1	·	·	·	·	–	·
CCOC(=O)CC(NC(=O)CCc1c(C)nc2c(c(C)nn2-c2ccc(C)c(C)c2)c1C)c1ccc(C)cc1 (stereo unspecified)	·	·	·	·	–	·
SMILES	HCV inhibitor	Cycloheximide cs	Pf growth 96h	Pf growth 48h	HCMV inh	Shiga toxin inh
COc1ccc(CN(C)C(C)C(=O)Nc2ccc(S(=O)(=O)N3CCCCC3)cc2)cc1F (stereo unspecified)	?	·	?	10.4µM	–	·
O=C(NCCN1C(=O)S/C(=C\c2ccc(OC(F)F)cc2)C1=O)C1=COCCO1	11.2µM	·	–	–	·	·
O=C(NCC1CCCCC1)c1cc(S(=O)(=O)N2CCOCC2)ccc1F	–	·	–	?	–	·
CCOc1cccc(CN2CCCC(C(=O)c3cc(Cl)ccc3OC)C2)c1O (stereo unspecified)	?	–	–	1.7µM	–	–
Cc1nnc(OCc2nc3ccccc3n2C)c2ccccc12	–	33	–	–	–	68
COCCn1c(C)cc(C2=NNC(=Nc3ccc(Cl)cc3Cl)SC2)c1C	–	–	?	?	–	–
CC(C)C[C@@]12C(=O)N(c3cccc(Br)c3)C(=O)N1[C@H](c1ccc(F)cc1)[C@@H]1C(=O)N(C3CCCCC3)C(=O)[C@@H]12	–	·	?	1.85µM	–	·
COc1ccccc1-c1nc(C(=O)NCC2CCCO2)cc2c1[nH]c1ccccc12 (stereo unspecified)	?	–	8.3µM	9.3µM	·	–
Cc1ccc2c(c1)N(S(=O)(=O)c1cc(-c3onc(C)c3C)ccc1C)CCO2	5µM	–	?	?	-67!	–
CCOc1ccc(-c2nc(CCl)cs2)cc1	–	34	–	–	–	153
O=C(NCc1ccncc1)C(=O)Nc1nc2ccccc2s1	–	42	–	–	–	52
C#CCOCCOCCOCCNc1nc(N2CCN(C(=O)Cn3cc(CCCCN)nn3)CC2)nc(N2CCN(C(=O)Cn3cc(CC(C)O)nn3)CC2)n1 (stereo unspecified)	–[8.37 µM]	–	–	–	–	–
COc1ccc(-n2c(=O)n(Cc3ccccc3)c(=O)c3[nH]cnc32)cc1	–	–	?	–	–	–
O=C(NC(=S)Nc1ccccc1C(F)(F)F)c1ccccc1F	–	–	–	–	–	–
COC(=O)c1sccc1S(=O)(=O)N(CC(=O)NCc1ccc(F)cc1)c1ccc(C)c(C)c1	·	·	·	·	–	·
COc1ccccc1-c1nc(-c2ccc(C(=O)O)cc2)no1	·	·	·	·	–	·
COc1ccc(-c2oc3c(c2C#CC2(O)CCCCC2)C(OC(C)=O)CCC3)cc1 (stereo unspecified)	·	·	·	·	–	·
CCOC(=O)c1sc(NC(=S)NC(=O)c2ccccc2)nc1C	–	42	–	–	–	165
Cc1cc(C)nc(-n2ncc3c2CC(c2ccccc2C)CC3=O)n1 (stereo unspecified)	–	–	5.22µM	?	?	–
CCCCCCCCc1[se]c2ccccc2c1I	·	–	·	·	·	–
O=[N+]([O-])c1cccc(-c2nnc(-c3ccccc3F)o2)c1	–	30	?	–	–	22
O=C(NCc1ccc(Cl)cc1)c1n[nH]c([N+](=O)[O-])c1Cl	–	45.0	–	?	–	60.8
CCC(C)c1ccc(C(C)NC(=S)NCc2ccc(F)cc2)cc1 (stereo unspecified)	7.1µM	–	?	?	-67	–
CCn1ccnc1CN(C)Cc1cn[nH]c1-c1ccc(F)cc1F	–	–	12µM	–	?	–
c1cc(-c2cnc3cccnn23)c2cccnc2c1	·	·	·	·	-69	·
